From PubChem BioAssay (NCATS)
Activity calls are given as the source filed them. Calls follow the shape of the dose curve; as a rule, active = well fitted curve in the direction sought with a large enough effect; inconclusive = small, poorly fitted or top-dose-only effect, or another doubt; inactive = no such curve, though single readings can be large or run the other way.

Each compound was assayed against Alpha-galactosidase (Coffea arabica) (UniProt Q42656) (assay: Counterscreen for Glucocerebrosidase Inhibitors: qHTS Assay for Coffee Bean alpha-Galactosidase at pH 4.5 (AID 957;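 also: plate controls were enzyme alone for no effect and no enzyme for full effect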)). Details: purified coffee bean alpha-galactosidase, fluorogenic substrate; series mostly up to 76.9 µM; activity change, negative = inhibition: at the top concentration.
Method in brief: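 Coffee bean alpha-galactosidase 2 nM, substrate 4-MU-alpha-Gal 80 uM, pH 4.5 citrate/Tween-20, 20 min RT. Cpd titration 0.7 nM–77 uM. Stop pH 10, fluorescence 365/440 nm; Hill-equation AC50.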

Chain of Alpha-galactosidase (Coffea arabica) (Q42656 whole entry, looked up): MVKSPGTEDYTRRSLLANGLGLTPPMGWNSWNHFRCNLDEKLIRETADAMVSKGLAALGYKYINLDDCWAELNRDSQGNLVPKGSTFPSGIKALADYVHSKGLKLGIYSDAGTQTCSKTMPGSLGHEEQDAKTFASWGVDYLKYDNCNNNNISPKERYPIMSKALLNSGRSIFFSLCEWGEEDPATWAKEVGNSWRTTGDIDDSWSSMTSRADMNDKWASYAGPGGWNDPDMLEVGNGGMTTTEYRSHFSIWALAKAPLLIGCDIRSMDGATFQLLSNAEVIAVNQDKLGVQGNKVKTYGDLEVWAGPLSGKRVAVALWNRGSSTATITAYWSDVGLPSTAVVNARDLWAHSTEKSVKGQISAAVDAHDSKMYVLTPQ

| SMILES | activity change, negative = inhibition | outcome |
| --- | --- | --- |
| O=C(O)c1cc([N+](=O)[O-])ccc1NCCCc1ccccc1 | 0.653% (inactive) |  |
| CC(N)=O | -0.93% (inactive) |  |
| NC(N)=NC(N)=Nc1cccc(Cl)c1 | 1.85% (inactive) |  |
| Cc1cccc(C(=O)NCN2CCN(c3ccccc3C#N)CC2)c1 | -0.065% (inactive) |  |
| O=C(O)[C@@H]1C[C@@H](C(=O)O)N1 | -0.532% (inactive) |  |
| O=C(O)c1ccccc1Nc1cccc(OCc2ccc3ccccc3n2)c1 | 2.85% (inactive) |  |
| COc1cc2c(CCNC(C)=O)c[nH]c2cc1O | 0.387% (inactive) |  |
| O=[N+]([O-])c1cccc2cn[nH]c12 | 2.11% (inactive) |  |
| CC(C)(C=O)Cc1cc(C(C)(C)C)c(O)c(C(C)(C)C)c1 | -0.608% (inactive) |  |
| Cc1nc(N=Nc2ccc(S(=O)(=O)O)cc2S(=O)(=O)O)c(COP(=O)(O)O)c(C=O)c1O | -1.04% (inactive) |  |
| O=C1CCC(c2ccc(-n3ccnc3)cc2)=NN1 | 0.696% (inactive) |  |
| COc1ccc(C(=O)NCc2cccnc2)cc1C(=O)NCc1cccnc1 | 4.24% (inactive) |  |
| COc1cc(CC(=O)O)ccc1O | -3.98% (inactive) |  |
| CCCn1c(=O)c2[nH]c(C3CCCC3)nc2n(CCC)c1=O | -1.37% (inactive) |  |
| O=[N+]([O-])c1cccc2c(Br)[nH]nc12 | -6.41% (inactive) |  |
| Cc1ccc2c(c1)C(N1CCN(C)CC1)=Nc1cccnc1N2 | -1.26% (inactive) |  |
| O=c1[nH]c(=O)c2nc3ccccc3nc2[nH]1 | -1.01% (inactive) |  |
| CCCn1c(=O)c2[nH]c(-c3ccc(S(=O)(=O)O)cc3)nc2n(CCC)c1=O | 1.29% (inactive) |  |
| COc1ccccc1N1CCN(CCN2C(=O)CC3(CCCC3)CC2=O)CC1 | -0.893% (inactive) |  |
| CN[C@H](CC(=O)O)C(=O)O | 0.277% (inactive) |  |

| SMILES | activity change, negative = inhibition | outcome |
| --- | --- | --- |
| CN(C)C(N)=NCCC[C@H](N)C(=O)O | 1.56% (inactive) |  |
| c1ccc2c(c1)CC(N1CCN(c3cccc4c3OCCO4)CC1)C2 | -4.53% (inactive) |  |
| CCCn1c(=O)c2c(ncn2C)n(CCC)c1=O | -1.21% (inactive) |  |
| CCN(CC)CCOC(=O)c1cc(Cl)c(N)cc1OC | 6.27% (inactive) |  |
| O=c1[nH]c2ccccc2c2ccccc12 | 4.23% (inactive) |  |
| COc1ccccc1N1CCN(CCCCN2C(=O)c3ccccc3C2=O)CC1 | 1.84% (inactive) |  |
| N=C(N)SCCc1cnc[nH]1 | -0.0372% (inactive) |  |
| CCn1c(=O)[nH]c2cc(Cl)c(Cl)cc21 | -2.38% (inactive) |  |
| O=C(Nc1cccc(C(=O)Nc2ccc(S(=O)(=O)O)c3cc(S(=O)(=O)O)cc(S(=O)(=O)O)c23)c1)Nc1cccc(C(=O)Nc2ccc(S(=O)(=O)O)c3cc(S(=O)(=O)O)cc(S(=O)(=O)O)c23)c1 | 0.369% (inactive) |  |
| COc1ccc(-c2ccc(N)[n+](CCCC(=O)O)n2)cc1 | 3.95% (inactive) |  |
| O=C(OCCN1CCOCC1)C1(c2ccccc2)CCCCC1 | -0.265% (inactive) |  |
| C[C@@H](NC(=O)/C(C#N)=C/c1ccc(O)c(O)c1)c1ccccc1 | -3.32% (inactive) |  |
| NS(=O)(=O)c1cccc2c1c([N+](=O)[O-])cc1nc(O)c(O)nc12 | -4.24% (inactive) |  |
| Cc1ccc([N+](=O)[O-])cc1S(=O)(=O)N(C)C |  | inactive |
| C#CCn1c(=O)c2c(ncn2C)n(C)c1=O | -0.974% (inactive) |  |
| O=C(O)c1ccccc1Nc1ccccc1 | 0.356% (inactive) |  |
| O=c1onc2cnc3ccccc3n12 | -4.51% (inactive) |  |
| COc1ccc2c(c1)c(CC(=O)O)c(C)n2Cc1ccc(Cl)cc1 | -4.78% (inactive) |  |
| O=C(c1cc(O)c(O)c([N+](=O)[O-])c1)c1ccccc1F | -8.48% (inactive) |  |
| C[C@@H]1C(=O)NC2=Nc3cccc(Cl)c3CN21 | 1.29% (inactive) |  |
